Assay outcomes: PubChem BioAssay, several laboratories
C1s inh – complement C1s protease inhibitors, primary screen, biochemical, 10-compound mixtures; mean inhibition % of two 10-compound mixtures (active compounds read high), % at 5 µM (by protocol); Complement C1s subcomponent (Homo sapiens), P09871; purified C1s, fluorogenic AMC substrate, pooled mixtures; 0.16% of 62,000 active;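 active = inhibition above 20% in each of the two 10-compound mixture wells holding the compound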;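 note: 0% = enzyme wells lacking compound mixture and 100% = no-enzyme blank wells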
BAP1 inh – inhibitors of BAP1 deubiquitinase, primary screen, biochemical, Ub-AMC fluorescence, kinetic; AID 436, 2006; 0.48% of 72,000 active; recombinant BAP1, Ub-AMC hydrolysis fluorescence kinetic; active compounds read low; activity remaining (% of control), % at 20 µM;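 active = activity remaining at or below 50% of control, provided the compound also passes the data quality filters; inactive = the rest, including low values that fail the filters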;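 note: 100% = DMSO wells rate and 0% = substrate alone blank rate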
Candida biofilm – clotrimazole potentiators killing Candida biofilms, primary screen, with clotrimazole, Alamar Blue | AID 834, 2007 | 0.14% of 85,000 active | inhibition, % at 6 µM | C. albicans biofilm + clotrimazole;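 active = inhibition above 20%; inactive = inhibition below 20%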;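 note: preformed 24 hr biofilms exposed to compound for 48 hr; 0% = biofilm without compound and 100% = blank killed by clotrimazole plus chlorhexidine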
FXIa inh mix – FXIa protease inhibitors in compound pools, primary screen, biochemical, 10-compound mixtures. Coagulation factor XI (Homo sapiens), P03951. purified FXIa, fluorogenic substrate, pooled mixtures. inhibition, % at 5 µM. 0.19% of 62,000 active;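 note: each value is inhibition by a whole ten-compound pool holding the compound; 0% = enzyme with no mixture and 100% = wells lacking enzyme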
FXIIa inh mix – human factor XIIa inhibitors, primary screen, biochemical, pooled compound mixtures, fluorogenic substrate. AID 684, 2007. Coagulation factor XII (Homo sapiens), P00748. inhibition, % at 5 µM. 0.2% of 62,000 active. purified FXIIa;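 note: 0% = enzyme without compound and 100% = no enzyme blank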
CatG inh – human cathepsin G inhibitors, primary screen, biochemical, pooled compound mixtures, AMC fluorescence. P08311. purified enzyme, AMC-tetrapeptide fluorescence. inhibition, % at 5 µM (by protocol). 0.2% of 62,000 active. AID 581, 2007;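 active = inhibition above 20% in each of the two mixture wells holding the compound; inactive = inhibition of 20% or less in either well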;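 note: 0% = enzyme control without mixture and 100% = blank lacking enzyme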
Target sequence (P08311 21-244 limits assumed): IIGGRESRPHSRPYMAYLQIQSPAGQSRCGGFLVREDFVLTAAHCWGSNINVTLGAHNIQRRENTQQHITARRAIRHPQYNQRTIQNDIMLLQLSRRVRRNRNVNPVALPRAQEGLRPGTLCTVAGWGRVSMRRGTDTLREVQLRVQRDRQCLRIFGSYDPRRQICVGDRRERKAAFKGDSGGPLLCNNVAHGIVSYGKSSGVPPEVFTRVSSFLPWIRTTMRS
BAP1 inh conf – BAP1 deubiquitinase inhibitors, hit retest, confirmation, orthogonal assay, biochemical, Ub-ethyl ester substrate, HPLC readout | 8% of 310 active | shares compounds with BAP1 inh | purified BAP1, Ub-ethyl ester hydrolysis; active compounds read low | % of control activity, % at 20 µM;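 active = percent of control activity at or below 60%; inconclusive = HPLC trace unusable from injection failure or solvent front hiding peaks; inactive = the rest, plus ubiquitin peak ratio over a set limit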
An asterisk follows results filed as active; ? = inconclusive; nt = no result shown. An excerpt weighted towards active compounds, which were near 0.8% of everything screened. Cut-off read from the data, not from the text of the source, unless noted: active = inhibition above about 20% (passing the limit was not always enough); inactive = the rest.

SMILES | C1s inh | BAP1 inh | Candida biofilm | FXIa inh mix | FXIIa inh mix | CatG inh | BAP1 inh conf
Cc1cccc(C)c1NC(=O)Cn1nnc(-c2ccc(N3CCOCC3)cc2)n1 | -82 | 43* | 6 | -11 | -2 | -10 | 114
O=c1[nH]cnc2sc3c(c12)CCCC3 | 8 | 101 | 0 | 3 | -1 | 7 | nt
CCCCCCn1c(SCCCC)nc2c1c(=O)[nH]c(=O)n2C | 7 | 24* | 3 | -3 | -23 | 0 | 87
COc1ccc(NC(=O)C(C/C=C(/C)Cl)C(C)=O)cc1 (configuration not stated) | nt | nt | 21* | nt | nt | nt | nt
COc1cccc(NC(=O)c2ccccc2-c2nc(-c3ccc(Cl)cc3)no2)c1 | 4 | 50* | 9 | 0 | -2 | 7 | ?
CCCOc1ccccc1NC(=O)c1c(-c2ccccc2)noc1C | 2 | 89 | 30* | 0 | 6 | 1 | nt
CCOC(=O)C1CCN(C(=O)CC(C)c2ccccc2)CC1 (configuration not stated) | 1 | 95 | -2 | 5 | 3 | 1 | nt
O=C(NCc1ccco1)c1cc2nc(-c3ccc4c(c3)OCO4)cc(C(F)(F)F)n2n1 | -8 | 41* | -1 | -7 | 6 | 7 | 56*
CCOC(=O)C1CCN(S(=O)(=O)c2ccc3c4c(cccc24)C(=O)N3)CC1 | -32 | 40* | 0 | -25 | -1 | 5 | 120
CCCCC(c1nnnn1CCOC)N1CCN(C(=O)c2ccco2)CC1 (configuration not stated) | 16 | 90 | 3 | 2 | -12 | 15 | nt
COc1ccccc1Oc1cc(C#N)c(C#N)cc1-n1nnc2ccccc21 | -24 | 53 | nt | 5 | -5 | -9 | nt
CCCCNCc1cc(Cl)c(OCCC)c(OCC)c1 | nt | nt | 5 | nt | nt | nt | nt
C=CCc1ccccc1OCCn1ccnc1 | 17 | 48* | 1 | 1 | 6 | 15 | 118
COc1ccc2cc(CN(Cc3cccs3)Cc3nnnn3Cc3ccccc3)c(=O)[nH]c2c1 | nt | nt | 4 | nt | nt | nt | nt
OCCn1nc2c3ccccc3nc-2n(-c2ccccc2)c1=S | -6 | 119 | 4 | -12 | 8 | 6 | nt
CC(C)Cn1c2c(c(O)c(C(=O)Nc3nccs3)c1=O)CCCC2 | -4 | 39* | 10 | 10 | 7 | 3 | 115
CCCn1c2c(c(O)c(C(=O)Nc3ccc(C)cn3)c1=O)CCCC2 | 9 | 113 | -2 | 4 | 3 | 16 | nt
COCCNC(=O)c1cc(-c2ccc(OC)c(OC)c2)on1 | -2 | 96 | nt | 0 | 12 | -2 | nt
CSc1nnc2c3cc(C)ccc3n(Cc3ccccc3)c2n1 | 4 | 31* | 0 | 0 | 0 | 2 | 77
O=C(CC(c1ccccc1)c1ccccc1)Nc1ncn[nH]1 | 3 | 86 | 2 | -4 | -3 | 5 | nt
COc1ccc(N=C2CCCN2CC(N)=O)cc1 | -7 | 34* | nt | 2 | 12 | 7 | 87
CCOC(=O)c1sc(=NC(=O)c2ccc(OC)c(OC)c2)n(C)c1C | -31 | 46* | -5 | -3 | 8 | 3 | ?
CC(O)CCc1nc2ccc(C(=O)O)cc2[nH]1 (configuration not stated) | -4 | 108 | 11 | 6 | 14 | -1 | nt
CCOC(=O)c1c(NC(=O)CSc2nc(C)cc(C)c2C#N)sc(C(C)=O)c1C | 14 | 41* | 3 | 5 | 3 | 11 | 80
CCOC(=O)C1=C(N)OC2=C(C(=O)CC(C)(C)C2)C1c1ccccc1[N+](=O)[O-] (configuration not stated) | nt | 107 | nt | nt | nt | nt | nt
Cc1ccc(C)c(S(=O)(=O)N2CCC(c3nc4c(nnn4Cc4ccc(F)cc4)c(=O)[nH]3)CC2)c1 | 10 | 30* | 6 | 6 | 42 | 12 | 135
CC1(C)Oc2ccc(C(=O)NC3CCCC3)cc2N(CC(=O)NC2CCCC2)C1=O | -15 | 99 | 13 | 4 | 10 | -1 | nt
